According to PubChem BioAssay AID1159580 (chemical genetic matrix, 2015):
“And” between values parts separate entries of the source, which are not always exact repeats. Identical values can stand only once. Out of some 5,500 compounds screened, about 2,000 (36%) were called active. Another 18% or so got no clear call; they are omitted. Rule as the data show it: active = normalized growth mostly below about 0.91 (no sharp cut-off); inconclusive = no clear call, values can overlap the other calls; inactive = mostly above about 0.92. Some of the results follow.

Assay: chemical genetic growth profiling, strain panel (AID 1159580);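 also: tested at 20 µM; growth read once vehicle control cultures reached saturation at 30 °C; 1 = growth at the plate median or of vehicle wells; lower values mean less growth of the strain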
Details: growth OD

Measured: normalized growth

NCC(CC(=O)O)c1ccc(Cl)cc1 (stereo not drawn)
inactive: S. cerevisiae deletion strains, locus YJR075W, strain HOC1, stronger effect = lower value 0.991 | S. cerevisiae deletion strains, locus YKL009W, strain mrt4, stronger effect = lower value 0.968 | S. cerevisiae deletion strains, locus YKL068W, stronger effect = lower value 1.01 | S. cerevisiae deletion strains, locus YKL085W, strain MDH1 (second series), stronger effect = lower value 0.991 | S. cerevisiae deletion strains, locus YKL085W, strain MDH1, stronger effect = lower value 0.991 | S. cerevisiae deletion strains, locus YKL160W, strain elf1, stronger effect = lower value 1.01 | S. cerevisiae deletion strains, locus YKR001C, strain vps1, stronger effect = lower value 0.974 | S. cerevisiae deletion strains, locus YKR026C, strain gcn3, stronger effect = lower value 0.995 | S. cerevisiae deletion strains, locus YKR091W, strain srl3, stronger effect = lower value 1 | S. cerevisiae deletion strains, locus YLL001W, strain dnm1, stronger effect = lower value 1.03 | S. cerevisiae deletion strains, locus YLL026W, stronger effect = lower value 1.01 | S. cerevisiae deletion strains, locus YLL041C, strain sdh2, stronger effect = lower value 0.993 | S. cerevisiae deletion strains, locus YLR027C, strain aat2, stronger effect = lower value 1.01 | S. cerevisiae deletion strains, locus YLR039C, strain RIC1, stronger effect = lower value 1.07 | S. cerevisiae deletion strains, locus YLR058C, strain SHM2, stronger effect = lower value 1.02 | S. cerevisiae deletion strains, locus YLR102C, strain apc9, stronger effect = lower value 0.985 | S. cerevisiae deletion strains, locus YLR113W, strain HOG1, stronger effect = lower value 1.05 | S. cerevisiae deletion strains, locus YLR221C, strain rsa3, stronger effect = lower value 0.976 | S. cerevisiae deletion strains, locus YLR258W, strain gsy2, stronger effect = lower value 0.984 | S. cerevisiae deletion strains, locus YLR262C, strain YPT6 (second series), stronger effect = lower value 0.995 | S. cerevisiae deletion strains, locus YLR262C, strain YPT6, stronger effect = lower value 1.08 | S. cerevisiae deletion strains, locus YLR268W, strain sec22, stronger effect = lower value 1.02 | S. cerevisiae deletion strains, locus YLR320W, strain mms22, stronger effect = lower value 0.968 | S. cerevisiae deletion strains, locus YLR330W, strain CHS5, stronger effect = lower value 1.02 | S. cerevisiae deletion strains, locus YLR342W, strain FKS1 (second series), stronger effect = lower value 1.03 | S. cerevisiae deletion strains, locus YLR342W, strain FKS1, stronger effect = lower value 1.03 | S. cerevisiae deletion strains, locus YLR357W, strain rsc2, stronger effect = lower value 1 | S. cerevisiae deletion strains, locus YLR370C, strain arc18, stronger effect = lower value 0.997 | S. cerevisiae deletion strains, locus YLR371W, strain rom2, stronger effect = lower value 0.985 | S. cerevisiae deletion strains, locus YLR384C, strain iki3, stronger effect = lower value 1.01 | S. cerevisiae deletion strains, locus YLR418C, strain cdc73, stronger effect = lower value 0.979 | S. cerevisiae deletion strains, locus YML016C, strain PPZ1, stronger effect = lower value 1.02 | S. cerevisiae deletion strains, locus YML032C, strain rad52, stronger effect = lower value 0.987 | S. cerevisiae deletion strains, locus YML120C, strain ndi1, stronger effect = lower value 0.999 | S. cerevisiae deletion strains, locus YML124C, strain tub3, stronger effect = lower value 0.983 | S. cerevisiae deletion strains, locus YMR058W, strain fet3, stronger effect = lower value 1.02 | S. cerevisiae deletion strains, locus YMR078C, strain ctf18, stronger effect = lower value 0.99 | S. cerevisiae deletion strains, locus YMR125W, strain sto1, stronger effect = lower value 0.97 | S. cerevisiae deletion strains, locus YMR129W, stronger effect = lower value 0.999 | S. cerevisiae deletion strains, locus YMR205C, strain PFK2, stronger effect = lower value 1.01 | S. cerevisiae deletion strains, locus YMR223W, strain ubp8, stronger effect = lower value 1 | S. cerevisiae deletion strains, locus YMR231W, strain pep5, stronger effect = lower value 1.01 | S. cerevisiae deletion strains, locus YMR263W, strain SAP30, stronger effect = lower value 1.01 | S. cerevisiae deletion strains, locus YMR307W, strain GAS1, stronger effect = lower value 1.1 | S. cerevisiae deletion strains, locus YNL067W, strain RPL9B, stronger effect = lower value 1 | S. cerevisiae deletion strains, locus YNL071W, strain lat1, stronger effect = lower value 0.991 | S. cerevisiae deletion strains, locus YNL128W, strain TEP1, stronger effect = lower value 1.01 | S. cerevisiae deletion strains, locus YNL153C, strain GIM3, stronger effect = lower value 1.01 | S. cerevisiae deletion strains, locus YNL175C, strain NOP13, stronger effect = lower value 0.977 | S. cerevisiae deletion strains, locus YNL183C, strain NPR1, stronger effect = lower value 0.993 | S. cerevisiae deletion strains, locus YNL197C, strain WHI3, stronger effect = lower value 1.04 | S. cerevisiae deletion strains, locus YNL209W, strain ssb2, stronger effect = lower value 0.997 | S. cerevisiae deletion strains, locus YNL224C, strain SQS1, stronger effect = lower value 0.993 | S. cerevisiae deletion strains, locus YNL233W, strain BNI4, stronger effect = lower value 1.01 | S. cerevisiae deletion strains, locus YNL248C, strain rpa49, stronger effect = lower value 0.961 | S. cerevisiae deletion strains, locus YNL250W, strain rad50, stronger effect = lower value 0.986 | S. cerevisiae deletion strains, locus YNL271C, strain bni1, stronger effect = lower value 0.987 | S. cerevisiae deletion strains, locus YNL298W, strain CLA4, stronger effect = lower value 0.984 | S. cerevisiae deletion strains, locus YNL307C, strain MCK1, stronger effect = lower value 0.977 | S. cerevisiae deletion strains, locus YNL322C, strain KRE1 (second series), stronger effect = lower value 0.985 | S. cerevisiae deletion strains, locus YNR049C, strain mso1, stronger effect = lower value 1.01 | S. cerevisiae deletion strains, locus YNR052C, strain pop2, stronger effect = lower value 0.979 | S. cerevisiae deletion strains, locus YOL012C, strain htz1 1.49 | S. cerevisiae deletion strains, locus YOL147C, strain pex11, stronger effect = lower value 0.984 | S. cerevisiae deletion strains, locus YOR001W, strain rrp6, stronger effect = lower value 0.99 | S. cerevisiae deletion strains, locus YOR061W, strain CKA2, stronger effect = lower value 1.02 | S. cerevisiae deletion strains, locus YOR069W, strain VPS5, stronger effect = lower value 1.01 | S. cerevisiae deletion strains, locus YOR070C, strain gyp1, stronger effect = lower value 0.98 | S. cerevisiae deletion strains, locus YOR080W, strain dia2, stronger effect = lower value 0.997 | S. cerevisiae deletion strains, locus YOR083W, strain WHI5 (second series), stronger effect = lower value 1.04 | S. cerevisiae deletion strains, locus YOR083W, strain WHI5, stronger effect = lower value 0.988 | S. cerevisiae deletion strains, locus YOR106W, strain vam3, stronger effect = lower value 1.02 | S. cerevisiae deletion strains, locus YOR136W, strain idh2, stronger effect = lower value 0.974 | S. cerevisiae deletion strains, locus YOR144C, strain elg1, stronger effect = lower value 0.992 | S. cerevisiae deletion strains, locus YOR184W, strain ser1, stronger effect = lower value 0.984 | S. cerevisiae deletion strains, locus YOR231W, strain MKK1, stronger effect = lower value 1.08 | S. cerevisiae deletion strains, locus YOR265W, strain rbl2, stronger effect = lower value 1 | S. cerevisiae deletion strains, locus YOR270C, strain vph1, stronger effect = lower value 0.976 | S. cerevisiae deletion strains, locus YOR290C, strain snf2, stronger effect = lower value 0.957 | S. cerevisiae deletion strains, locus YOR316C, strain cot1, stronger effect = lower value 0.986 | S. cerevisiae deletion strains, locus YPL051W, strain arl3, stronger effect = lower value 0.999 | S. cerevisiae deletion strains, locus YPL055C, strain LGE1, stronger effect = lower value 1.02 | S. cerevisiae deletion strains, locus YPL078C, strain atp4, stronger effect = lower value 1.02 | S. cerevisiae deletion strains, locus YPL106C, strain sse1, stronger effect = lower value 0.968 | S. cerevisiae deletion strains, locus YPL240C, strain hsp82, stronger effect = lower value 0.992 | S. cerevisiae deletion strains, locus YPL241C, strain CIN2, stronger effect = lower value 1.01 and 0.983 | S. cerevisiae deletion strains, locus YPL256C, strain CLN2, stronger effect = lower value 1.08 | S. cerevisiae deletion strains, locus YPR119W, strain clb2, stronger effect = lower value 0.993 | S. cerevisiae deletion strains, locus YPR141C, strain kar3, stronger effect = lower value 0.996 | S. cerevisiae deletion strains, locus YPR163C, strain tif3, stronger effect = lower value 0.99 | S. cerevisiae deletion strains, locus YPR167C, strain met16, stronger effect = lower value 0.991 | S. cerevisiae deletion strains, strain wtn01, stronger effect = lower value 0.992 | S. cerevisiae strains, strain wild type, stronger effect = lower value 1.03
